Results published in PubChem BioAssay (NCATS).
Records with an inconclusive call do not appear. Active and inactive are the calls of the source. The call rests on the fitted dose curve; in most records, active means well fitted curve in the direction sought with a large enough effect; inconclusive means small, poorly fitted or top-dose-only effect, or another doubt; inactive means no such curve, though single readings can be large; an effect the other way counts as inactive or inconclusive.

What was measured:
[1] = qHTS of pediatric cancer cell lines to identify multiple opportunities for drug repurposing: Confirmatory screen for SJ-GBM2 cells (AID 1347116); further: nearly all actives have a fitted effect of over 60% in size; further: potency means the concentration at half of the fitted maximal effect
How it was run: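 Viability measured as metabolically active cells via CellTiter-Glo luminescence following 48 hours of compound exposure, 11-point dilutions in confirmatory testing. 500-1,000 cells/well plated 5 hours before dosing; controls were DMSO and 2.3 µM bortezomib.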

[2] = qHTS of pediatric cancer cell lines to identify multiple opportunities for drug repurposing: Confirmatory screen for BT-37 cells (AID 1347117); further: nearly all actives have a fitted effect of over 55% in size; further: potency means the concentration at half of the fitted maximal effect
How it was run: (§1)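 Cells (500-1,000/well) in growth media were settled 5 h at 37 degrees C, then given compounds for 48 h. Viability was read as CellTiter-Glo luminescence. Primary runs used MIPE at 11 points (0.78 nM-46 µM) and NPC at 8 points (0.59 nM-46 µM); follow-ups used 11 points.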

[3] = qHTS of pediatric cancer cell lines to identify multiple opportunities for drug repurposing: Confirmatory screen for TC32 cells (AID 1347118);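 further: cells exposed to compound for 48 h before the read; nearly all actives have a fitted effect of over 65% in size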; further: potency means the concentration at half of the fitted maximal effect
How it was run: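 Measured quantity: luminescence from CellTiter-Glo, reflecting metabolically active TC32 cells following 48 h of compound. Curves came straight from multi-point titrations, with 8 or 11 points in primary and 11 in confirmatory screening.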

[4] = qHTS of pediatric cancer cell lines to identify multiple opportunities for drug repurposing: Confirmatory screen for U-2 OS cells (AID 1347122); further: potency means the concentration at half of the fitted maximal effect; nearly all actives have a fitted effect of over 65% in size
How it was run: as §1

[5] = qHTS of pediatric cancer cell lines to identify multiple opportunities for drug repurposing: Confirmatory screen for Rh41 cells (AID 1347123);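 further: potency means the concentration at half of the fitted maximal effect; 48 h compound exposure; nearly all actives have a fitted effect of over 60% in size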
How it was run: as §1

[6] = qHTS of pediatric cancer cell lines to identify multiple opportunities for drug repurposing: Confirmatory screen for RD cells (AID 1347124);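 further: potency means the concentration at half of the fitted maximal effect; cells exposed to compound for 48 h before viability readout; nearly all actives have a fitted effect of over 65% in size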
How it was run: as §1

[7] = qHTS of pediatric cancer cell lines to identify multiple opportunities for drug repurposing: Confirmatory screen for Rh30 cells (AID 1347126); further: nearly all actives have a fitted effect of over 55% in size; further: potency means the concentration at half of the fitted maximal effect
How it was run: as §1

[8] = qHTS of pediatric cancer cell lines to identify multiple opportunities for drug repurposing: Confirmatory screen for Saos-2 cells (AID 1347127); further: potency means the concentration at half of the fitted maximal effect; nearly all actives have a fitted effect of over 60% in size
How it was run: as §1

[9] = qHTS of pediatric cancer cell lines to identify multiple opportunities for drug repurposing: Confirmatory screen for OHS-50 cells (AID 1347128);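 further: compound exposure lasted 48 h at 37 degrees C; nearly all actives have a fitted effect of over 55% in size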; further: potency means the concentration at half of the fitted maximal effect
How it was run: as §1

[10] = qHTS of pediatric cancer cell lines to identify multiple opportunities for drug repurposing: Confirmatory screen for SK-N-SH cells (AID 1347129);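 further: cells exposed to compound for 48 h before viability read; nearly all actives have a fitted effect of over 60% in size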; further: potency means the concentration at half of the fitted maximal effect
How it was run: as §1

[11] = tested on: Zika virus NS2B-NS3 protease; test: Primary screen GU AMC qHTS for Zika virus inhibitors (AID 1347154); further: nearly all actives have a fitted effect of over 70% in size
How it was run: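 Unlinked Zika NS2B hydrophilic domain/NS3 protease domain noncovalent complex (25 nM final) in 10 mM Tris-HCl pH 8.0, 0.01% Tween 20, with AMC peptide substrate. Fluorescence (ex 340, em 450 nm) change over 15 min, room temperature; percent inhibition fitted to 4-parameter Hill equation.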

[12] = qHTS of pediatric cancer cell lines to identify multiple opportunities for drug repurposing: Confirmatory screen for MG 63 (6-TG R) cells (AID 1347119); further: potency means the concentration at half of the fitted maximal effect; nearly all actives have a fitted effect of over 55% in size
How it was run: as §1

[13] = qHTS of pediatric cancer cell lines to identify multiple opportunities for drug repurposing: Confirmatory screen for Rh18 cells (AID 1347125); further: nearly all actives have a fitted effect of over 55% in size; further: potency means the concentration at half of the fitted maximal effect
How it was run: as §1

[14] = qHTS of pediatric cancer cell lines to identify multiple opportunities for drug repurposing: Confirmatory screen for control Hh wild type fibroblast cells (AID 1347121); further: nearly all actives have a fitted effect of over 70% in size; further: potency means the concentration at half of the fitted maximal effect
How it was run: as §1

Furin (Homo sapiens) = Furin (Homo sapiens) (UniProt P09958); test: Furin counterscreen qHTS for Zika virus inhibitors (AID 1347149); further: potency means the concentration at half of the fitted maximal effect; nearly all actives have a fitted effect of over 70% in size
How it was run: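 Counterscreen measures cleavage of 2 microM BOC-RVRR-AMC, below its ~15 microM Km, by 5 nM full-length human furin at pH 7.0 after a 15-min compound preincubation. Inhibition derives from the 15-min fluorescence increase at 37C.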

[15] = tested on: Zika virus NS2B-NS3 protease (linked construct); test: Confirmatory screen NINDS AMC qHTS for Zika virus inhibitors (AID 1347152); further: potency means the concentration at half of the fitted maximal effect; nearly all actives have a fitted effect of over 70% in size
How it was run: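 IC50s from 4-parameter Hill fits of percent inhibition, based on AMC fluorescence gain (340/450 nm) over 15 min with 10 microM Bz-Nle-KRR-AMC. Enzyme: 1 nM linked NS2B-NS3 in Tris-HCl pH 8.0; 15-min compound preincubation.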

[16] = tested on: Zika virus NS2B-NS3 protease (unlinked complex); test: Confirmatory screen GU AMC qHTS for Zika virus inhibitors (AID 1347153)
How it was run: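 Unlinked enzyme 25 nM, Tris pH 8.0/0.01% Tween 20; cpd 15 min RT, dark; + AMC substrate 10 µM (Km 18.3 µM); 340/450 nm read at t0 and 15 min; % inhibition → 4-param fit.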

Furin (Homo sapiens), sequence (P09958 whole entry, looked up): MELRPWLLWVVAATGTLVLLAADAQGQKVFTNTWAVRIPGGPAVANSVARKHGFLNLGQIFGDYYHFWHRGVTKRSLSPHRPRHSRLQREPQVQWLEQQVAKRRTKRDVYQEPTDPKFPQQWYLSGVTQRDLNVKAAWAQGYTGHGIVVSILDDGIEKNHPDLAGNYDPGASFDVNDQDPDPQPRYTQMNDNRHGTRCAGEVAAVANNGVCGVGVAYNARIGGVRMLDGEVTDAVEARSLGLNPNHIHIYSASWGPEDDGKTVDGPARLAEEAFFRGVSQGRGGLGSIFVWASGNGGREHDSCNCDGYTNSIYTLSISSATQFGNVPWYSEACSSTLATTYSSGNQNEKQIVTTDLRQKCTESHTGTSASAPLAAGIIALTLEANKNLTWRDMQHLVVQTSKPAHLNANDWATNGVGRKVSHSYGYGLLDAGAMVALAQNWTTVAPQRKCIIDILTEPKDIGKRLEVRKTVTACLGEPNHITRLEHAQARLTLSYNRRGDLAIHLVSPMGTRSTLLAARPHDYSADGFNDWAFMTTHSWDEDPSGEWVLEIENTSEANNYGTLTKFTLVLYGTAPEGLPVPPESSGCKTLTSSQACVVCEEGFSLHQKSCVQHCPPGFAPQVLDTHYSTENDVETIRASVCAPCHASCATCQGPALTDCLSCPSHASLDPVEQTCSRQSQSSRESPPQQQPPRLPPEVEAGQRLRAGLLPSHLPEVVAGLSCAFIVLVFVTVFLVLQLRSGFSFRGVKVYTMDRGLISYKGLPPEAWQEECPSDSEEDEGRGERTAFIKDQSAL

SMILES: O=C(NC1CCNCC1)c1[nH]ncc1NC(=O)c1c(Cl)cccc1Cl
- Potency [1]: 1.31 µM (active)
- Potency [2]: 2.4 µM (active)
- Potency [3]: 2400 nM (active)
- Potency [4]: 1.85 µM (active)
- Potency [5]: 1.17 µM (active)
- Potency [6]: 737 nM (active)
- Potency [7]: 0.465 µM (active)
- Potency [8]: 2.69 µM (active)
- Potency [9]: 2.4 µM (active)
- Potency [10]: 1.05 µM (active)
- Potency [11]: inactive

SMILES: C[C@@H](Oc1cc(-n2cnc3ccc(CN4CCN(C)CC4)cc32)sc1C(N)=O)c1ccccc1C(F)(F)F
- Potency [1]: 10.4 µM (active)
- Potency [2]: 0.24 µM (active)
- Potency [3]: 53.7 nM (active)
- Potency [12]: 0.0603 µM (active)
- Potency [5]: 4.14 µM (active)
- Potency [13]: 47.9 µM (active)
- Potency [7]: 13.1 µM (active)
- Potency [9]: 0.0759 µM (active)
- Potency [10]: 13.2 µM (active)

SMILES: CC[C@@H]1C(=O)N(C)c2cnc(Nc3ccc(C(=O)NC4CCN(C)CC4)cc3OC)nc2N1C1CCCC1
- Potency [1]: 1.04 µM (active)
- Potency [2]: 0.131 µM (active)
- Potency [3]: 52.2 nM (active)
- Potency [14]: 18.5 µM (active)
- Potency [6]: 46.5 nM (active)
- Potency [13]: 18.5 µM (active)
- Potency [8]: 0.0369 µM (active)
- Potency [9]: 0.0522 µM (active)
- Potency [10]: 6.62 µM (active)
- Potency [11]: inactive

SMILES: CC[C@H]1CN2CCc3cc(OC)c(OC)cc3[C@H]2C[C@@H]1C[C@@H]1NCCc2cc(OC)c(OC)cc21
- Potency [1]: 0.522 µM (active)
- Potency [2]: 0.293 µM (active)
- Potency [3]: 233 nM (active)
- Potency [12]: 0.827 µM (active)
- Potency [4]: 0.928 µM (active)
- Potency [5]: 1.47 µM (active)
- Potency [7]: 5.85 µM (active)
- Potency [8]: 0.928 µM (active)
- Potency [9]: 0.414 µM (active)
- Potency [10]: 0.332 µM (active)
- Potency [11]: inactive

SMILES: CC1(C)OC2=C(C(=O)c3ccccc3C2=O)[C@H](NCc2ccccc2)[C@H]1O
- Potency [1]: 7.37 µM (active)
- Potency [2]: 5.22 µM (active)
- Potency [3]: 4140 nM (active)
- Potency [14]: 13.1 µM (active)
- Potency [4]: 1.85 µM (active)
- Potency [5]: 2.93 µM (active)
- Potency [13]: 7.37 µM (active)
- Potency [8]: 8.27 µM (active)
- Potency [9]: 7.37 µM (active)
- Potency [10]: 5.9 µM (active)

SMILES: C#Cc1cccc(Nc2ncnc3cc(OC)c(OCCCCCCC(=O)NO)cc23)c1
- Potency [1]: 1.91 µM (active)
- Potency [2]: 0.759 µM (active)
- Potency [3]: 676 nM (active)
- Potency [12]: 0.851 µM (active)
- Potency [4]: 1.35 µM (active)
- Potency [5]: 1.07 µM (active)
- Potency [6]: 1200 nM (active)
- Potency [13]: 1.91 µM (active)
- Potency [7]: 2.14 µM (active)
- Potency [8]: 1.35 µM (active)
- Potency [9]: 2.4 µM (active)
- Potency [10]: 2.41 µM (active)

SMILES: CC(C)c1cc(-c2n[nH]c(=O)n2-c2ccc3c(ccn3C)c2)c(O)cc1O
- Potency [1]: inactive
- Potency [2]: inactive
- Potency [3]: inactive
- Potency [14]: inactive
- Potency [9]: inactive
- Potency [10]: inactive

SMILES: COCCn1c2c([n+](Cc3cnccn3)c1C)C(=O)c1ccccc1C2=O
- Potency [1]: 0.0657 µM (active)
- Potency [2]: 0.0827 µM (active)
- Potency [3]: 18.5 nM (active)
- Potency [14]: 0.261 µM (active)
- Potency [4]: 0.0147 µM (active)
- Potency [5]: 0.0185 µM (active)
- Potency [13]: 0.0147 µM (active)
- Potency [7]: inactive
- Potency [8]: 0.0074 µM (active)
- Potency [9]: 0.0052 µM (active)
- Potency [10]: 0.235 µM (active)
- Potency [11]: inactive

SMILES: COc1ccc(F)c(F)c1C(=O)c1cnc(NC2CCN(S(C)(=O)=O)CC2)nc1N
- Potency [1]: 0.827 µM (active)
- Potency [2]: 2.33 µM (active)
- Potency [3]: 2080 nM (active)
- Potency [14]: inactive
- Potency [4]: 3.29 µM (active)
- Potency [5]: 2.33 µM (active)
- Potency [7]: inactive
- Potency [9]: 2.33 µM (active)
- Potency [10]: 2.35 µM (active)
- Potency [11]: inactive

SMILES: C[C@@]12O[C@@H](C[C@]1(O)CO)n1c3ccccc3c3c4c(c5c6ccccc6n2c5c31)CNC4=O
- Potency [1]: 18.5 µM (active)
- Potency [2]: 2.93 µM (active)
- Potency [3]: 657 nM (active)
- Potency [12]: 1.47 µM (active)
- Potency [14]: 18.5 µM (active)
- Potency [4]: 0.737 µM (active)
- Potency [5]: 8.27 µM (active)
- Potency [13]: 3.69 µM (active)
- Potency [7]: 2.33 µM (active)
- Potency [8]: 1.31 µM (active)
- Potency [9]: 4.65 µM (active)
- Potency [10]: 5.26 µM (active)
- Potency (Furin (Homo sapiens)): 7.62 µM (active)
- Potency [15]: 24.1 µM (active)
- Potency [16]: 24.1 µM (active)

SMILES: CCC1=C[C@@H]2CN(C1)Cc1c([nH]c3ccccc13)[C@@](C(=O)OC)(c1cc3c(cc1OC)N(C)[C@@H]1[C@@](O)(C(=O)OC)[C@H](OC(C)=O)[C@]4(CC)C=CCN5CC[C@]31[C@@H]54)C2
- Potency [1]: 5.22 µM (active)
- Potency [2]: 7.37 µM (active)
- Potency [3]: 6570 nM (active)
- Potency [12]: 13.1 µM (active)
- Potency [14]: inactive
- Potency [4]: 7.37 µM (active)
- Potency [5]: 0.369 µM (active)
- Potency [13]: inactive
- Potency [7]: 23.3 µM (active)
- Potency [8]: 7.37 µM (active)
- Potency [9]: 11.7 µM (active)
- Potency [10]: 5.9 µM (active)
- Potency [11]: inactive

SMILES: COC(=O)[C@]12CCC(C)(C)C[C@@H]1[C@@H]1C(=O)C=C3[C@@]4(C)C=C(C#N)C(=O)C(C)(C)[C@@H]4CC[C@@]3(C)[C@]1(C)CC2
- Potency [1]: 4.14 µM (active)
- Potency [2]: 3.69 µM (active)
- Potency [3]: 3290 nM (active)
- Potency [12]: 4.65 µM (active)
- Potency [4]: 2.08 µM (active)
- Potency [5]: 2.33 µM (active)
- Potency [13]: 5.22 µM (active)
- Potency [7]: 3.29 µM (active)
- Potency [8]: 3.69 µM (active)
- Potency [9]: 5.22 µM (active)
- Potency [10]: 2.09 µM (active)

SMILES: O=C(C=Cc1cccc(S(=O)(=O)Nc2ccccc2)c1)NO
- Potency [1]: 2.14 µM (active)
- Potency [2]: 1.7 µM (active)
- Potency [3]: 759 nM (active)
- Potency [12]: 2.69 µM (active)
- Potency [4]: 2.4 µM (active)
- Potency [5]: 5.37 µM (active)
- Potency [6]: 5370 nM (active)
- Potency [13]: 1.91 µM (active)
- Potency [7]: 5.37 µM (active)
- Potency [8]: 1.91 µM (active)
- Potency [9]: 7.59 µM (active)
- Potency [10]: 13.6 µM (active)
- Potency [11]: inactive
